Source: ChEMBL document CHEMBL2218924, “A broad activity screen in support of a chemogenomic map for kinase signalling research and drug discovery” (Biochem J, 2013)

What was measured:
[1] = molecular target: T1, Ephrin type-A receptor 3 (Homo sapiens) (UniProt P29320); settings: at 10 µM
T1 sequence (whole entry): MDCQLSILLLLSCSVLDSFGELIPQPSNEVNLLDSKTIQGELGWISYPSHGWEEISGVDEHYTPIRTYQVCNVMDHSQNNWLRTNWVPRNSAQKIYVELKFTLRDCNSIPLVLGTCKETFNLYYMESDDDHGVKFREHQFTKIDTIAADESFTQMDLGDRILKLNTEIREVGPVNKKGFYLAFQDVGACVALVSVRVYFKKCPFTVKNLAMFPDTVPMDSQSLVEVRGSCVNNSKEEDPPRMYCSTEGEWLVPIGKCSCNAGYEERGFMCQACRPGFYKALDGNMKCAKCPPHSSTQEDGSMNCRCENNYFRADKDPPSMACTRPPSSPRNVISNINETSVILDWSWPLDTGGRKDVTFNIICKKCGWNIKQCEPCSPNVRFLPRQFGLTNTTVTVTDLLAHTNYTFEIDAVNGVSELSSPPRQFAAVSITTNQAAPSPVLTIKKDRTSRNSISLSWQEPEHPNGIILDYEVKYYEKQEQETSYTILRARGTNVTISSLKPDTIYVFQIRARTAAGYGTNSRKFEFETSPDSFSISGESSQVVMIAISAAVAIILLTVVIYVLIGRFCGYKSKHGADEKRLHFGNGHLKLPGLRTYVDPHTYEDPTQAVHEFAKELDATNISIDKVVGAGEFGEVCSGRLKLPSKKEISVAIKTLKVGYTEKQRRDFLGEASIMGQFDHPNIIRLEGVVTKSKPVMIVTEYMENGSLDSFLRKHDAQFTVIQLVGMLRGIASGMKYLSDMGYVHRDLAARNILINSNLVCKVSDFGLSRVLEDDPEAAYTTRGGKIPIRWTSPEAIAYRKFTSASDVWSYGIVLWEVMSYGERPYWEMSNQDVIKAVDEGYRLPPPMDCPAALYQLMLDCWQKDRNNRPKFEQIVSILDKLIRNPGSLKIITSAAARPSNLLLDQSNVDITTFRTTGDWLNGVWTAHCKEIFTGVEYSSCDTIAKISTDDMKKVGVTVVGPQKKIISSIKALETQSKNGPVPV

[2] = molecular target: Ephrin type-A receptor 4 (Homo sapiens) (UniProt P54764); settings: at 1 µM
[3] = molecular target: Ephrin type-A receptor 4 (Homo sapiens) (UniProt P54764); settings: at 10 µM
[4] = molecular target: Ephrin type-A receptor 5 (Homo sapiens) (UniProt P54756); settings: at 1 µM
[5] = molecular target: Ephrin type-A receptor 5 (Homo sapiens) (UniProt P54756); settings: at 10 µM
[6] = molecular target: Ephrin type-A receptor 7 (Homo sapiens) (UniProt Q15375); settings: at 1 µM
[7] = molecular target: Ephrin type-A receptor 7 (Homo sapiens) (UniProt Q15375); settings: at 10 µM
[8] = molecular target: T2, Ephrin type-A receptor 8 (Homo sapiens) (UniProt P29322); settings: at 1 µM
T2 sequence (whole entry): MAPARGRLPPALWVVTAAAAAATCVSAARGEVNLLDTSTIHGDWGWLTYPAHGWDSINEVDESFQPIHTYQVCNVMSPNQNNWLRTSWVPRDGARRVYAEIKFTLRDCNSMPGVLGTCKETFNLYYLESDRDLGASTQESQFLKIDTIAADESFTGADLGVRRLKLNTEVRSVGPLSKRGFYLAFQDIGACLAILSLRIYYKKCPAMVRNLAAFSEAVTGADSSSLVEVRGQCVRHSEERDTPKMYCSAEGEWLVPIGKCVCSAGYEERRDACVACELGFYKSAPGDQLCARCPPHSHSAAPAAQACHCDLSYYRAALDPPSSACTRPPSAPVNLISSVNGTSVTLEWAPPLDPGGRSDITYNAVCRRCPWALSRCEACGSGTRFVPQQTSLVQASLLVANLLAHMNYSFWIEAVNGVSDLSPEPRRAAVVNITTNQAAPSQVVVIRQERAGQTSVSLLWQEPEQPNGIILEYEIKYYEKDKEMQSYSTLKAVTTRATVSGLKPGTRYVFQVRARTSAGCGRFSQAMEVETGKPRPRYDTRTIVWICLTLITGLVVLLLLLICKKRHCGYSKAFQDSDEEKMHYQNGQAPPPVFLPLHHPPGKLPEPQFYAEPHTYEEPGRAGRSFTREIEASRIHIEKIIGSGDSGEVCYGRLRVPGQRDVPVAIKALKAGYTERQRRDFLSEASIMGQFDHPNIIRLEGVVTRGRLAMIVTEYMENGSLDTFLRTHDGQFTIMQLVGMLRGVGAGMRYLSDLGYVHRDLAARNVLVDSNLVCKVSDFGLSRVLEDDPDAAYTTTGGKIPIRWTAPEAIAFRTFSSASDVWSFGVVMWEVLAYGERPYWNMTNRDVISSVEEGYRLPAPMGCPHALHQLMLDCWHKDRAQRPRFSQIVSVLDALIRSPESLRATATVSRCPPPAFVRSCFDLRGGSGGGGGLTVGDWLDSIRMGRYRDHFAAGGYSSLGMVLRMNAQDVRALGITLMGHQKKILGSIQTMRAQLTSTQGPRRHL

[9] = molecular target: T2, Ephrin type-A receptor 8 (Homo sapiens); settings: at 10 µM
[10] = molecular target: T3, Ephrin type-B receptor 1 (Homo sapiens) (UniProt P54762); settings: at 1 µM
T3 sequence (whole entry): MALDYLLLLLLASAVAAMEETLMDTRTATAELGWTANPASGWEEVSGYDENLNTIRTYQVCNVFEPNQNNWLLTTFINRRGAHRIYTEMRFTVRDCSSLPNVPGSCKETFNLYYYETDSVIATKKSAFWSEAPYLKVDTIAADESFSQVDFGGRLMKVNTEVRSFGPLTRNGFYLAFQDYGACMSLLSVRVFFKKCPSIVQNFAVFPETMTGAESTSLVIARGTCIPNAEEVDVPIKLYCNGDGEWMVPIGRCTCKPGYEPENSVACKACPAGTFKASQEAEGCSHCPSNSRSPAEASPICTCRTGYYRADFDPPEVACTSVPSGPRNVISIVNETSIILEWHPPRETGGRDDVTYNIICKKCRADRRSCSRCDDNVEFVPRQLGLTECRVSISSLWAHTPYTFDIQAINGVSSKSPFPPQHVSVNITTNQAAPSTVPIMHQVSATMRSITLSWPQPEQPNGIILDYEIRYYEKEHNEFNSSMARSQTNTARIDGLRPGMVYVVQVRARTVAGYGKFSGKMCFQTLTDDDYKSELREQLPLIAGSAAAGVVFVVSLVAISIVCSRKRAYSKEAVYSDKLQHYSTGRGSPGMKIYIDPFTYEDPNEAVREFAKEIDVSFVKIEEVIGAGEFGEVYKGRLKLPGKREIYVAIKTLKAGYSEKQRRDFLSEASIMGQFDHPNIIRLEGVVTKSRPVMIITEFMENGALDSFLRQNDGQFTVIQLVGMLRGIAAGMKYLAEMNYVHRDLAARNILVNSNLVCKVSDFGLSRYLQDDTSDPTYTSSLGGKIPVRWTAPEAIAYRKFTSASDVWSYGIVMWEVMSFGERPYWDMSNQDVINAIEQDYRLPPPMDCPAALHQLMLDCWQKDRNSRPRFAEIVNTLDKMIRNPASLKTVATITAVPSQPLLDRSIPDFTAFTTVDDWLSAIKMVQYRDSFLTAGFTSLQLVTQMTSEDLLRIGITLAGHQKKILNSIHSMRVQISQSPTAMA

[11] = molecular target: T3, Ephrin type-B receptor 1 (Homo sapiens); settings: at 10 µM
[12] = molecular target: T4, Ephrin type-B receptor 2 (Homo sapiens) (UniProt P29323); settings: at 1 µM
T4 sequence (whole entry): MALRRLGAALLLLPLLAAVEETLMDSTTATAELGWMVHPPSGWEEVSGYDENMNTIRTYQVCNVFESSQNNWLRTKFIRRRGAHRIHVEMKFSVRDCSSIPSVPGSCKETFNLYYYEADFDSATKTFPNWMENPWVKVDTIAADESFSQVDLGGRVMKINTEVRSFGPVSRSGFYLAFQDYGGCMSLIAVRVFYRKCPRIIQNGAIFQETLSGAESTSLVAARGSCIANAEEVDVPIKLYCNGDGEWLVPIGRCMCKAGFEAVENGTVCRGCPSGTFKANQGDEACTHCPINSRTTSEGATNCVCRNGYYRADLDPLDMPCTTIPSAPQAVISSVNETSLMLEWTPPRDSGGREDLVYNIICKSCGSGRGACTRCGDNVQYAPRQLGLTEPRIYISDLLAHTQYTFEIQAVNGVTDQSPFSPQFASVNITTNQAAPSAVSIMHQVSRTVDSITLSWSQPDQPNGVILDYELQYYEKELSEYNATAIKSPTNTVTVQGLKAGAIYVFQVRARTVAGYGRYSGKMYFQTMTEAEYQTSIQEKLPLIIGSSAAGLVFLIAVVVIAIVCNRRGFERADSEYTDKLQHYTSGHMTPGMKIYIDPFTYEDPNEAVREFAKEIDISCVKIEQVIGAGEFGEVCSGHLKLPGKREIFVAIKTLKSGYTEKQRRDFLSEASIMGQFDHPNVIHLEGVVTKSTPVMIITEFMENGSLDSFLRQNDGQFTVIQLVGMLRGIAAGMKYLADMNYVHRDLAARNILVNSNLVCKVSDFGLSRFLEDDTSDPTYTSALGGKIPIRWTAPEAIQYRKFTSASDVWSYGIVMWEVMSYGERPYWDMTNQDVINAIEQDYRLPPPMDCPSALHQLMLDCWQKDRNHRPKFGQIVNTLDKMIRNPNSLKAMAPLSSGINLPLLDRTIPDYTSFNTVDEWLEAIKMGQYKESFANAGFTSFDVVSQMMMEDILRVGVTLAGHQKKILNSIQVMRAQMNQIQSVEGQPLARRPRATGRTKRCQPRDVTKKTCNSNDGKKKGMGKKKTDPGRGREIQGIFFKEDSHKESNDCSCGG

[13] = molecular target: T4, Ephrin type-B receptor 2 (Homo sapiens); settings: at 10 µM
[14] = molecular target: T5, Ephrin type-B receptor 3 (Homo sapiens) (UniProt P54753); settings: at 1 µM
T5 sequence (whole entry): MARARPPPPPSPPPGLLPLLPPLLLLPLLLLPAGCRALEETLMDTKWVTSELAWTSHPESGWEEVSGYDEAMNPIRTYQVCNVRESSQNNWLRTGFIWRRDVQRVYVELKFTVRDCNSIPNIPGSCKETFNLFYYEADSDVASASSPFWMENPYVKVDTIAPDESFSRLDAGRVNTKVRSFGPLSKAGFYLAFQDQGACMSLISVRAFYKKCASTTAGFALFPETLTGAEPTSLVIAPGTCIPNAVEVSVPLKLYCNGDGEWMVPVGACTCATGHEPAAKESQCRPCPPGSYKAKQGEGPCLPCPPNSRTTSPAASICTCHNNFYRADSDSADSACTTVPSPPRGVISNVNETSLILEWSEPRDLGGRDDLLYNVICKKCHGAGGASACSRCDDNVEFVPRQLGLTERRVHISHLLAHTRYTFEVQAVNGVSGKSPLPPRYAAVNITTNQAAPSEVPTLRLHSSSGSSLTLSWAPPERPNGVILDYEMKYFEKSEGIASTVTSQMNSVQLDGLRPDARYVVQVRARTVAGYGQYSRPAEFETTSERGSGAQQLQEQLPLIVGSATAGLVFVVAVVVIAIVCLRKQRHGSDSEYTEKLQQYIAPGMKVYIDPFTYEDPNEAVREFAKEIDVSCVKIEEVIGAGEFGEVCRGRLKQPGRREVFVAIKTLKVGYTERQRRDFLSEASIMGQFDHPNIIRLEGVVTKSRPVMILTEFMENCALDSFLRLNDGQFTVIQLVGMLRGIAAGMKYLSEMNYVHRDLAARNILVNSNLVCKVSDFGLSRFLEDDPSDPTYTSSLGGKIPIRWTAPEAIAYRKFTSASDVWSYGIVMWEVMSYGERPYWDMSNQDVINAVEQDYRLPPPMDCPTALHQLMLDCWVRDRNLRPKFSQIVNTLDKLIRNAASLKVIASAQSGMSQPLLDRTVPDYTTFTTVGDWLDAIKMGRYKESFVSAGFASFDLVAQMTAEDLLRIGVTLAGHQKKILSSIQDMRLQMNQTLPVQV

[15] = molecular target: T5, Ephrin type-B receptor 3 (Homo sapiens); settings: at 10 µM
[16] = molecular target: T6, Ephrin type-B receptor 4 (Homo sapiens) (UniProt P54760); settings: at 1 µM
T6 sequence (whole entry): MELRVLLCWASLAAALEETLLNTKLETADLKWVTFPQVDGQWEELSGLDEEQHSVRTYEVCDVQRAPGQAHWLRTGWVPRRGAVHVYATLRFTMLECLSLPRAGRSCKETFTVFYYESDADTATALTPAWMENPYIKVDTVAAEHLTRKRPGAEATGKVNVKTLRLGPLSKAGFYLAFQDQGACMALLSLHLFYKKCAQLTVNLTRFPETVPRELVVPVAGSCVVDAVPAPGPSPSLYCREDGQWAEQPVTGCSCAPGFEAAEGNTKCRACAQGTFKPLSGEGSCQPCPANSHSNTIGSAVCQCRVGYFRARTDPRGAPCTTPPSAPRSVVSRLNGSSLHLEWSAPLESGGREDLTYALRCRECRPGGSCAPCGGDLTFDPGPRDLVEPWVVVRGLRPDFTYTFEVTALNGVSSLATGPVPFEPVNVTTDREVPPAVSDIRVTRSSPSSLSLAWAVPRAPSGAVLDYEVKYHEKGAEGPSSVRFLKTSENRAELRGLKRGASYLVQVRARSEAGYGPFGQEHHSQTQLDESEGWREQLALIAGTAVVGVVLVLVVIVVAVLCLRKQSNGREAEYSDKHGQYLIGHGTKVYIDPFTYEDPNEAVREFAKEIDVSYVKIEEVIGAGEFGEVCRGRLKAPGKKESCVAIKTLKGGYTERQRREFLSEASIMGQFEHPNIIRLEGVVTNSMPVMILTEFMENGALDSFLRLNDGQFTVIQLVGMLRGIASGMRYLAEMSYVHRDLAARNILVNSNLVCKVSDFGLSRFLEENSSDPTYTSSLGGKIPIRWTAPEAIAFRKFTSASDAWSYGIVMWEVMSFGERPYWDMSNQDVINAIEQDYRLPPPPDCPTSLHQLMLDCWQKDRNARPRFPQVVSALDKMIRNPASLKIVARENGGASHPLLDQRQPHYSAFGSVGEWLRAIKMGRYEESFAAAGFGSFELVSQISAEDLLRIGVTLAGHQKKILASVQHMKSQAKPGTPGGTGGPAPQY

[17] = molecular target: T6, Ephrin type-B receptor 4 (Homo sapiens); settings: at 10 µM
[18] = molecular target: Receptor tyrosine-protein kinase erbB-4 (Homo sapiens) (UniProt Q15303); settings: at 1 µM
[19] = molecular target: Receptor tyrosine-protein kinase erbB-4 (Homo sapiens) (UniProt Q15303); settings: at 10 µM
[20] = molecular target: Focal adhesion kinase 1 (Homo sapiens) (UniProt Q05397); settings: at 1 µM

Ephrin type-A receptor 5 (Homo sapiens), sequence (P54756 whole entry): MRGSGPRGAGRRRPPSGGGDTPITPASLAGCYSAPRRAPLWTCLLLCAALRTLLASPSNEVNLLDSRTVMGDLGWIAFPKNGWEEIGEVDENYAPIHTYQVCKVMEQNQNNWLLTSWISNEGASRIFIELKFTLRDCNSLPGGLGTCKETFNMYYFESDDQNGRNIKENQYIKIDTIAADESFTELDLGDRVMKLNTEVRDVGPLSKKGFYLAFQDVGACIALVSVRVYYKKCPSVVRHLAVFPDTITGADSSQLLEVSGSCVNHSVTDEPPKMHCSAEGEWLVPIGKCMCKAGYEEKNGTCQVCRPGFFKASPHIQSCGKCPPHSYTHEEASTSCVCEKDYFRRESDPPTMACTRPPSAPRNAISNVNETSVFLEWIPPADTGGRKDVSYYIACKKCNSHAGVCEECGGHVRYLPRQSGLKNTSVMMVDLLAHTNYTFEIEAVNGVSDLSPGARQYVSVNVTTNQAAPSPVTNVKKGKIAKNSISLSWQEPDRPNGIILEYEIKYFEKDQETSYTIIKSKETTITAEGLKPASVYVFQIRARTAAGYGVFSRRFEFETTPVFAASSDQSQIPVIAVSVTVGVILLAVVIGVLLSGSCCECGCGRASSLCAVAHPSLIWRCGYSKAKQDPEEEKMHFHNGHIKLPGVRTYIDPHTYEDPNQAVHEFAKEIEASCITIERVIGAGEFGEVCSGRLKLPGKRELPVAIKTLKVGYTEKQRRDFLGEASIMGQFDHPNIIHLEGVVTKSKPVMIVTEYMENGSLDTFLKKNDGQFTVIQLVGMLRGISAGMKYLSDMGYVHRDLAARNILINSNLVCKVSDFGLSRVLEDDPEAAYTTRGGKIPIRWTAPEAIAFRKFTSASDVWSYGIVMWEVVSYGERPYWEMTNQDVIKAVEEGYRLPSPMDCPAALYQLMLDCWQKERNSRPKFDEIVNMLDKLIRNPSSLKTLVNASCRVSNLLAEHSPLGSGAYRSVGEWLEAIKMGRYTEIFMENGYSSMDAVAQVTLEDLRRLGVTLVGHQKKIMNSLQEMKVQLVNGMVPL
Ephrin type-A receptor 7 (Homo sapiens), sequence (Q15375 28-998 limits assumed): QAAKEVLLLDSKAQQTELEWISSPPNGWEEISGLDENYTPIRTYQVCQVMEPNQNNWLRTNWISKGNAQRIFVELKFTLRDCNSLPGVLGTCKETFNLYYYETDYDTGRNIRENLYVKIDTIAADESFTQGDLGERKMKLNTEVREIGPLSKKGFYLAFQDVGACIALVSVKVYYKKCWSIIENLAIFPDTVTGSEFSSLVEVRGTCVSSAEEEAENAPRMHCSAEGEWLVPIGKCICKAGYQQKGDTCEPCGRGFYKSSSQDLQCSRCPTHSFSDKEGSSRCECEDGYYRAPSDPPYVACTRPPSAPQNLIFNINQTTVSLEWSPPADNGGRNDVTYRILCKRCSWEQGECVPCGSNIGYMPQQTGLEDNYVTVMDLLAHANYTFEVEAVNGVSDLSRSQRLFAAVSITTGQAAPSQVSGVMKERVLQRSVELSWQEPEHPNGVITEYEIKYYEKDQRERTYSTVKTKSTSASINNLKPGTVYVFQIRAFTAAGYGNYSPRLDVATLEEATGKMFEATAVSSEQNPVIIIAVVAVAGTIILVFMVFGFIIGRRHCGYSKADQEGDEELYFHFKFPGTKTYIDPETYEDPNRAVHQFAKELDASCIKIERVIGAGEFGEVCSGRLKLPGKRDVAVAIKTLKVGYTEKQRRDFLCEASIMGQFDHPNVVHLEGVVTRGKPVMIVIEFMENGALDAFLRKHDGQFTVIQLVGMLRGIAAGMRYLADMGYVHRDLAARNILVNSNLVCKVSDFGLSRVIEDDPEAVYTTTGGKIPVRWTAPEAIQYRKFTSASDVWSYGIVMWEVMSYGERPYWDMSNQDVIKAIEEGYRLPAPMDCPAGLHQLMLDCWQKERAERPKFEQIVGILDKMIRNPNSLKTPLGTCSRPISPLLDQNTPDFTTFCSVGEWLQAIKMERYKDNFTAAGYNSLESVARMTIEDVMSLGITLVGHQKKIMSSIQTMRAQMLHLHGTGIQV
Ephrin type-A receptor 4 (Homo sapiens), sequence (P54764 whole entry): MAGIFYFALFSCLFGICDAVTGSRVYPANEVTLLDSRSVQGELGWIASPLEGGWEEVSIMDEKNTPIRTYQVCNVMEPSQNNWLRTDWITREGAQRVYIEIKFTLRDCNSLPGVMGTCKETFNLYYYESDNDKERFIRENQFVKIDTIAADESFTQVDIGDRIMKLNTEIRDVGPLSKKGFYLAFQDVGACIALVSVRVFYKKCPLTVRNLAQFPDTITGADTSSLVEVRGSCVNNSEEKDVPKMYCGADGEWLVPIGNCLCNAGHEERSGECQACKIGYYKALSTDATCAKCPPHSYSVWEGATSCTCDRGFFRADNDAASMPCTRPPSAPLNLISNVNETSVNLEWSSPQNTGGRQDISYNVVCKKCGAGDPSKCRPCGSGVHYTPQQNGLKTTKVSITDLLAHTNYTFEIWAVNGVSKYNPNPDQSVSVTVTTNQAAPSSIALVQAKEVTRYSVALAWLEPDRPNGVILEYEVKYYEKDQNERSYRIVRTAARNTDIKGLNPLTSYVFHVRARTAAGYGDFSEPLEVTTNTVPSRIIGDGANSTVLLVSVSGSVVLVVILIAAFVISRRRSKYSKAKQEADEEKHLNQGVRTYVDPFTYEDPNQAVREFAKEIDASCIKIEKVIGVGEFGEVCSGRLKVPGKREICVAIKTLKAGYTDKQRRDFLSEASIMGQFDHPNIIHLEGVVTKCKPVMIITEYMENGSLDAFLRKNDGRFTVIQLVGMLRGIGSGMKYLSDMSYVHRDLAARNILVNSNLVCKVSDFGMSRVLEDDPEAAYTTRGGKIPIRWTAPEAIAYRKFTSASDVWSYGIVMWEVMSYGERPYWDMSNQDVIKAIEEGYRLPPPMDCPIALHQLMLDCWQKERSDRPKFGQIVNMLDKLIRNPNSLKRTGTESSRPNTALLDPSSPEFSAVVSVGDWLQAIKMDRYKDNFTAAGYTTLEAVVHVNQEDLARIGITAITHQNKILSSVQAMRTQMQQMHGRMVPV
Receptor tyrosine-protein kinase erbB-4 (Homo sapiens), sequence (Q15303 whole entry): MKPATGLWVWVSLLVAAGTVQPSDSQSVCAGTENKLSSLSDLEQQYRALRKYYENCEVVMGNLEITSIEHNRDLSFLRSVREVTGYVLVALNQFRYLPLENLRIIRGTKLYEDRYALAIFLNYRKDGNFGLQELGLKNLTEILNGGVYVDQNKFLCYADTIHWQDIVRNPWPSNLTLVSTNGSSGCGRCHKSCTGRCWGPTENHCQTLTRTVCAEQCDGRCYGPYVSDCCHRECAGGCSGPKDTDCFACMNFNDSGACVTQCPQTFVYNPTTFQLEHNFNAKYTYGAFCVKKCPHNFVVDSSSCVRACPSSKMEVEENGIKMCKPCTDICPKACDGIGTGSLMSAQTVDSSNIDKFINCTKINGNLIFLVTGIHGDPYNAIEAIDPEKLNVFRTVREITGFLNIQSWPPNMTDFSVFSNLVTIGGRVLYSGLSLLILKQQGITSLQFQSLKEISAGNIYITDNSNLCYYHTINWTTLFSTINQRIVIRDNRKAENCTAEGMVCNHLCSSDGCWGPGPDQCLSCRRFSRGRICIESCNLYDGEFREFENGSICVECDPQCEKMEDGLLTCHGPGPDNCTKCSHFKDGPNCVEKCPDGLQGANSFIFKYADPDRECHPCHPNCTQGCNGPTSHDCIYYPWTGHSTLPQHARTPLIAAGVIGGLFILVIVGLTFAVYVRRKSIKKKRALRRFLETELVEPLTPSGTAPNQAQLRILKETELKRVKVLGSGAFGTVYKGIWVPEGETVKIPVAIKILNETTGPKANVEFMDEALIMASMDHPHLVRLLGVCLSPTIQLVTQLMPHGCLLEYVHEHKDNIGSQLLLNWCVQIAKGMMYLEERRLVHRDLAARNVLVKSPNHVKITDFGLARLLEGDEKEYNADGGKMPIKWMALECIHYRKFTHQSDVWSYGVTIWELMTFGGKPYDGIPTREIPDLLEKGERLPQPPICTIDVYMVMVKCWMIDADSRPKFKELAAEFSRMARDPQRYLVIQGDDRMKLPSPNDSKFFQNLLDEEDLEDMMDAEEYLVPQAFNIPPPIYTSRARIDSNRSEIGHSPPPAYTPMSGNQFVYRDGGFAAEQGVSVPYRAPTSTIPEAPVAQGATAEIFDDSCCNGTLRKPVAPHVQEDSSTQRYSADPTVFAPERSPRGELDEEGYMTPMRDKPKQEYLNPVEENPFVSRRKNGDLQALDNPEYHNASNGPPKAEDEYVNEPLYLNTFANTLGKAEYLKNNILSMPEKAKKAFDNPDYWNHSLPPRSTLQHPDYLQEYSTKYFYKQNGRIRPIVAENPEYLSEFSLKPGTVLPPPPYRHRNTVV

Ic1cccc(CSc2nnc(-c3ccncc3)o2)c1
residual activity [1]: 83% | residual activity [2]: 104% | residual activity [3]: 103% | residual activity [4]: 106% | residual activity [5]: 99% | residual activity [6]: 88% | residual activity [7]: 81% | residual activity [8]: 89% | residual activity [9]: 87% | residual activity [10]: 95% | residual activity [11]: 84% | residual activity [12]: 106% | residual activity [13]: 109% | residual activity [14]: 104% (inactive) | residual activity [15]: 101% | residual activity [16]: 84% | residual activity [17]: 84% | residual activity [18]: 94% | residual activity [19]: 91% | residual activity [20]: 96%
